# Compounds with a hit are over-represented: about 7.3% of the library has one in this group of screens.
# HCMV antiviral: qHTS Assay for inhibitors of the human cytomegalovirus (HCMV). 4.5% of 410,000 active. AID 1259415, 2018. activity change, negative = inhibition, % at 57.5 µM. HFF cells, HCMV-luciferase reporter, 72 h; active compounds read low; in the data active means activity change below about -60%; inconclusive means no clear call, values can overlap the other calls; inactive means above about -39%
#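 Luciferase read-out from HCMV-luciferase-infected HFFs (MOI 1 PFU/cell) 72 h post infection at 37C; compounds added after 16 h cell attachment; activity normalized between buffer-only basal and Salinomycin (10uM) inhibitor controls.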
# HCV inhibitor: qHTS Assay for Inhibitors of Hepatitis C Virus (HCV); Potency, µM (titrated, usually from 41.8 µM), inactives show at the top dose activity change, negative = inhibition, usual class: inhibitors; AID 651820, 2012; 3.4% of 340,000 active; Huh7.5.1 HCVcc-Cre infection, luciferase reporter, 44 h; active means well fitted inhibition curve with a large enough effect; inconclusive means small, poorly fitted or top-dose-only effect, or another doubt; inactive means no such curve, though single readings can be large or run the other way; further: potency means the concentration at half of the fitted maximal effect
#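 1,000 cells/well; 4 h culture; + compound; + HCVcc-Cre (~0.5 moi); 44 h; luciferase substrate, RT 15 min; read 15 sec.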
# FMDV antiviral: High Throughput Screening for Foot and Mouth Disease Virus Antivirals | FMDV antiviral cell-based qHTS | Potency, µM (doses to about 57.9 µM), for inactives: top-dose activity change, negative = inhibition, actives largely listed as inhibitors | 1.2% of 410,000 active; calls by dose curve; tested in HEK293T cells; further: read-out not given here; potency means the concentration at half of the fitted maximal effect; nearly all actives have a fitted effect of over 45% in size
# Vaccinia Venus: qHTS for Stage-Specific Inhibitors of Vaccinia Orthopoxvirus: Venus Reporter Primary qHTS; Vaccinia virus Venus reporter expression, fluorescence; Potency, µM (highest dose often 36.5 µM), for inactives: at the top dose activity change, negative = inhibition, usual class: inhibitors; 0.46% of 330,000 active; AID 720580, 2013; calls by dose curve; tested in A549 cells; further: potency means the concentration at half of the fitted maximal effect; nearly all actives have a fitted effect of over 30% in size
# VACV mCherry inh: qHTS for Stage-Specific Inhibitors of Vaccinia Orthopoxvirus: mCherry Reporter Primary qHTS; Vaccinia virus mCherry reporter infection, fluorescence; Potency, µM (doses to about 36.5 µM), for the others: at the highest dose activity change, negative = inhibition, actives largely listed as inhibitors; 0.63% of 310,000 active; AID 720579, 2013; calls by dose curve; tested in A549 cells; further: potency means the concentration at half of the fitted maximal effect; nearly all actives have a fitted effect of over 35% in size
# * = called active by the depositor; i = inactive; ? = inconclusive; . = no result shown; [ ] = remark or other dose. On the % scale 0 is the no-effect control and ±100 the full control effect.
SMILES,HCMV antiviral,HCV inhibitor,FMDV antiviral,Vaccinia Venus,VACV mCherry inh
Cc1c(NC(=O)CSc2nnc(C(C)N(C)C)n2-c2ccccc2)c(=O)n(-c2ccccc2)n1C (configuration not stated),-21,29%,-4%,-3%,-15%
COc1cc(C(=O)Nc2ccc(S(=O)(=O)N(C)c3ccccc3)cc2)cc(OC)c1OC,-21,?,-3%,-21%,?
Cc1ccc(CNC(=O)Cn2c(=O)n(-c3ccc(C)cc3)c(=O)c3c2c2cc(C)ccc2n3C)cc1,19,.,-5%,0%,-1%
CCOc1cc2[nH]c(=S)n(C3CCN(Cc4ccccc4)CC3)c(=O)c2cc1OCC,37,5%,1%,-4%,-22%
NC(=O)c1ccccc1NC(=O)c1ccc(-c2ccc(Br)cc2)o1,11,.,-7%,-12%,-9%
CCOC(=O)c1c(C)[nH]c(C)c1S(=O)(=O)N(C)CC(=O)Nc1ccc(C)cc1Br,-17,.,12%,-1%,-14%
CCOC(=O)CC1C(=O)NCCN1C(=S)NC(=O)c1ccc(C)c(Br)c1 (configuration not stated),-33,.,-10%,-15%,i
CCOc1ccc(/C=C/c2nc(C#N)c(NC(C)CC)o2)cc1 (configuration not stated),-36,.,1%,-17%,-21%
O=C(Nc1ccc(Cl)cn1)C1CCN(S(=O)(=O)c2cccs2)CC1,-72*,11µM*,?,.,.
CCCOc1ccc(S(=O)(=O)N2CCN(C)CC2)c2ccccc12,-61*,-20%,11%,-25%,?
COc1ccc(Nc2ncnc3sc(-c4ccccc4)cc23)cc1,-6,10µM*,-7%,.,.
CCCn1c(=O)c2c(nc3n2CCCN3CCc2ccccc2)n(C)c1=O,-62*,-25%,?,-19%,i
CCN(CC)CCCN(C(=O)c1ccc(OC)cc1)c1nc(-c2ccc(OC)cc2)cs1,-63*,?,4%,-24%,-13%
COc1ccc(Cl)cc1C(=O)Nc1ccccc1N1CCN(C)CC1,2,?,0%,-26%,-15%
CCOC(=O)C1=C(C)OC(=Cc2ccccc2)C1=O,-5,.,14%,1%,i
Cc1noc(C)c1C(=O)N1CCC[C@@]2(CCN(C(=O)Nc3ccccc3)C2)C1,.,.,0%,.,.
COc1ccccc1NC(=O)Cc1csc(NC(=O)c2ccccc2)n1,-69*,7.1µM*,?,.,.
CCN1CCN(Cc2cccc(Oc3ccc(Cl)cc3)c2)CC1,10,13µM*,.,?,-1%
O=C(OCc1nc2scc(-c3ccccc3)c2c(=O)[nH]1)c1cc(Cl)ccc1[N+](=O)[O-],-26,-2%,?,?,i
CC(C)(C)n1nnnc1C(c1cccs1)N(Cc1ccc(Cl)cc1)CC1CCCO1 (configuration not stated),-70*,?,?,?,11µM*
Cc1cccc(NC(=O)Cn2c(=O)nc(-c3ccccc3)c3ccccc32)c1C,28,.,0%,-15%,i
CCc1ccc(-c2cc(C(F)(F)F)n3nc(C(=O)Nc4cnn(Cc5ccc(C)cc5)c4)cc3n2)s1,.,11µM*,-19%,.,.
O=C(C1CCC(CNS(=O)(=O)c2cccs2)CC1)N1CCN(c2ccc(Cl)cc2)CC1 (configuration not stated),-93*,3.5µM*,32µM*,?,?
CCc1nc(SCC(=O)N2CCCc3ccccc32)c2oc3ccccc3c2n1,-19,11µM*,-1%,.,.
Cc1cccc(C)c1NC(=O)C1(C)CN(S(C)(=O)=O)CC(=O)N1CC(F)(F)F (configuration not stated),-11,.,-10%,19%,-11%
SMILES,HCMV antiviral,HCV inhibitor,FMDV antiviral,Vaccinia Venus,VACV mCherry inh
Cc1nc2ccc(NC(=O)c3ccc(S(=O)(=O)N(C)c4ccccc4)cc3)cc2s1,-82*,?,22µM*,?,?
NC(=NC1CCCCC1)c1ccc(Cl)cc1,-27,18%,1.4µM*,-13%,i
CCc1ccc(S(=O)(=O)Nc2cccc(-c3ccc(N4CCOCC4)nn3)c2)cc1,30,.,27%,9%,6%
COc1ccc(S(=O)(=O)N(C)CC(=O)N2CCCCC2)cc1Cl,-29,-1%,-11%,-20%,-19%[1.46 µM]
CC(=O)N(C1=C(Cl)C(=O)c2ccccc2C1=O)C1CCCCC1,-103*,7.9µM*,?,?,?
O=C(COc1ccc(F)cc1)Nc1ccc(OCc2cc(=O)n3ccsc3n2)cc1,-8,.,-4%,-4%,-3%
